± gives the standard deviation. The full ranking holds about 5,500 sequences; the median of “pre-steady-state target cleavage rate” is about 0.1, and the highest 2% start at about 0.64. The full list was thinned out, with the highest values kept by preference.
Each sequence was assayed on MIWI (PIWIL1) piRISC loaded with piRNA #2 (30 nt) (assay: pre-steady-state target cleavage rate (min^-1); MIWI and MILI are mouse PIWI proteins and EfPiwi is from a freshwater sponge; tags in brackets are library labels; higher = faster piRNA-guided slicing of the target). Conditions: guide: piRNA #2 5'p-UUAGGUAACCCAGUAGAUCCAGAGGAAUUC; auxiliary factor: 500 nM mouse GTSF1.
Description: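 Cleave-'n-Seq: a library of target RNAs (target site embedded in constant flanks, ACAGCATTCCGCGTTAGTGATATCCG... 5' flank; DNA-blocked outside the site) at 0.1 nM was incubated with 1 nM active mouse MILI or MIWI piRISC (synthetic 5'-monophosphorylated piRNA guide) with or without 500 nM mouse GTSF1 at 33 °C for 1 min to 16 h. Uncleaved targets were sequenced and normalised to non-target controls, and the pooled three trials were fitted to a burst-and-steady-state model to give the pre-steady-state cleavage rate (min^-1; k3 is constrained to at most 1e-4). Sequence is the target site only; target names encode pairing extent (gX:gY) and contiguous / 1-mismatch / 2-mismatch / bulge geometry. Fits with R² ≤ 0 are excluded.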

Sequence	pre-steady-state target cleavage rate
CUAUUCCUCUGGAUACUACUGGGUUACCUAA	0.422 ± 0.056
CUUAACCACUGGAUCUACUCGGUUACCUAA	0.0483 ± 0.01
CUAUUCCUCAGGUUCUACUGGGUUACCUAA	0.584 ± 0.05
GAAUUCCUCUCCUUCUACUGGGUUACCUAA	0.781 ± 0.06
CAAUACCUCUGGAUCUACUGGGUUACCUAA	0.395 ± 0.06
CUUAAGGACUGGAUCUACUGGGUUAACUAA	0.116 ± 0.042
CUUAAGGAGUGGAUCUACUGGGUUGCCUAA	0.0417 ± 0.011
GAAUUCCUCUGCAACUACUGGGUUACCUAA	0.413 ± 0.048
GAAUUCCUCUGGAACUAGUGGGUUACCUAA	0.221 ± 0.027
CUUAAGGACUGGAUCUACUAGGUUACCUAA	0.0835 ± 0.039
CAAUUGCUCUGGAUCUACUGGGUUACCAAA	0.429 ± 0.071
CUAUUCCUCUGGAUCUACUGGGUUUCCUAA	0.344 ± 0.053
CUUUUCCUCUCGUUCUACUGGGUUACCUAA	0.519 ± 0.041
CUUAACCUCUGGAUCUACUGGGUAAGCUAA	0.05 ± 0.0099
CUAUUCCUCUGGAUCUACUGUGUUACCUAA	0.696 ± 0.073
CAUUUCCUCAGGAUCUACUGGGUUACCUAA	0.701 ± 0.054
CUAUUCCUCUCGAUCUACUGCGUUACCUAA	0.948 ± 0.092
GAAUUCCUCUCGGAUCUACUGGGUUACCUAA	0.442 ± 0.048
CAAUUCCUCUGGAUCUACUGGGUUACAUAA	0.739 ± 0.053
CUAUACCUCUGGUUCUACUGGGUUACCUAA	0.696 ± 0.053
GAAUUCCUCUGGAUGUACAGGGUUACCUAA	0.413 ± 0.029
CUUUUCCACUGGAUCUACAGGGUUACCUAA	0.248 ± 0.016
CAAUUCCUCUGGAUCUACUGGGUAACCUAA	0.263 ± 0.049
CUUAAGGUCUGGAACUAGUGGGUUACCUAA	0.0577 ± 0.017
CAAUUCCUCGGAUCUACUGGGUUACCUAA	0.47 ± 0.087

Sequence	pre-steady-state target cleavage rate
CAAUUCCUCUGGAUCUACUGGGUUACCAUA	0.518 ± 0.076
CUAUACCUCAGGAUCUACUGGGUUACCUAA	0.465 ± 0.051
GAAUUCCUCUCGAUCUUCUGGGUUACCUAA	0.62 ± 0.064
CUUUUCCUCUGGAACUAGUGGGUUACCUAA	0.204 ± 0.025
CUUAUCCUCUGGAUCUACUGAGUUACCUAA	0.779 ± 0.05
CUAUUCCUCUGGGAUCUACUGGGUUACCUAA	0.514 ± 0.042
CAAUUCCUCUGGAACUACUGGGUUACCAAA	0.289 ± 0.055
CUAAUCCUCUGGUUCUACUGGGUUACCUAA	0.755 ± 0.048
CUAUUCCUCUGGAUCUACUGGGUUACCUAA [g2:g28:cont:t1A]	0.388 ± 0.062
CAUUUCCUCUGGUUCUACUGGGUUACCUAA	0.772 ± 0.046
CAAUUCCUCUGGAUCUCCUGGGUUACCUAA	0.231 ± 0.051
CUUAUCCUCUGGAUCUACUGGGUUACGUAA	0.684 ± 0.049
GAUUUCCUCUGGUUCUACUGGGUUACCUAA	0.524 ± 0.046
CUUAUCCUCUGGAUCUACUGGGAUACCUAA	0.302 ± 0.039
CAAAUCCUCUGGAUCUACUGGGUUACGUAA	0.555 ± 0.064
CUUUUCCUCUGGAUCUACUGGGUUACCAUAA	0.422 ± 0.047
CUAUUCCUCUGCAUCUACUGGGUUACCUAA	0.463 ± 0.04
CUUAUCCUCUCGAUCUACUGGGUUACCUUA	0.436 ± 0.032
CUUUUCCUCUGAUCUACUGGGUUACCUAA	0.304 ± 0.036
CUAUUCCUCUGGAUCUACUGCGUUACGUAA	0.539 ± 0.08
GAAUUCCUCUGCAUCUACUGCGUUACCUAA	0.591 ± 0.054
CUUAUCCUCUGGAUCUACUGCGUUACCUAA	0.498 ± 0.055
CAAUUCCUCUCCAUCUACUGGGUUACCUAA	0.829 ± 0.057
CUUAUCCUCUGGAUCUACUGGGUUAACUAA	0.407 ± 0.071
GAAUUCCUCUGGAUCUGCUGGGUUACCUAA	0.213 ± 0.044

Sequence	pre-steady-state target cleavage rate
CUAUUCCUCUGCUUCUACUGGGUUACCUAA	0.516 ± 0.04
CUAUUCCAUCUGGAUCUACUGGGUUACCUAA	0.537 ± 0.053
CAAUUCCUCUCGAUCUACAGGGUUACCUAA	0.546 ± 0.038
CUUAUCCUCUGGAUCUACUGGGUUAUCCUAA	0.413 ± 0.057
CUAUUCCUCUGGCAUCUACUGGGUUACCUAA	0.399 ± 0.1
GAAUUCCUCUAGGAUCUACUGGGUUACCUAA	0.348 ± 0.074
CUUAAGGAGACCUUCUACUGGGUUACGUAA	0.00451 ± 0.0027
CUAUUCCUCUGGAUCUACUGGGUUACCAUAA	0.553 ± 0.069
GAAUUCGUCUGGAUCUACUGGGUUAGCUAA	0.293 ± 0.068
CUUAUCGUCUGGAUCUACUGGGUUACCUUA	0.295 ± 0.066
CUAUUCCUCUUGGAUCUACUGGGUUACCUAA	0.433 ± 0.046
CUUAACCUCUGGAUGUUCUGGGUUACCUAA	0.244 ± 0.019
CAAUUCCUCAGGAUCUUCUGGGUUACCUAA	0.485 ± 0.058
CUUUUCCUCUGGAUCUACUGGGUAACCAAA	0.13 ± 0.034
CUUAACCUCUGGUUCUACUGCGUUACCUAA	0.754 ± 0.077
CAAUUGCUCUGGAUCUACUGGGUUACCUUA	0.212 ± 0.048
GAAUUCCUCUCGAUCUACUGGGUUACCAAA	0.564 ± 0.067
CAAUUCCUCUGGAUUACUGGGUUACCUAA	0.692 ± 0.054
CUAUUCCUCUGGUUCUACUGGGUUACGUAA	0.629 ± 0.059
GAAUUCCUCUGGAUGUACUGGGUUACCUAA	0.352 ± 0.045
CUUAUCCUCUGGAUCUACUGGGUUACCAUAA	0.452 ± 0.06
CUAUUCCUCUAGAUCUACUGGGUUACCUAA	0.67 ± 0.042
CUAUUCCUCUCGAUCUUCUGGGUUACCUAA	0.803 ± 0.07
